From paper PMC11006913
Where a chain is given by its changes, count along the chain named.

Assays:
Experiment in all cases: PBM; 200 nM protein, PBS
Conditions in all cases: dsDNA, one strand shown
CRX [1] = molecular target: CRX (Homo sapiens, UniProt O43186 26-111)
CRX [2] = molecular target: CRX (Homo sapiens, UniProt O43186 26-111, E42D)
ALX4 [3] = molecular target: ALX4 (Homo sapiens, UniProt Q9H161 200-286)
ALX4 [4] = molecular target: ALX4 (Homo sapiens, UniProt Q9H161 200-286, Q225E)
HOXA2 [5] = molecular target: HOXA2 (Homo sapiens, UniProt O43364 129-215, R185T)
ALX1 [6] = molecular target: ALX1 (Homo sapiens, UniProt Q15699 118-204, L144V)
HOXA2 [7] = molecular target: HOXA2 (Homo sapiens, UniProt O43364 129-215, R185K)
ALX1 [8] = molecular target: ALX1 (Homo sapiens, UniProt Q15699 118-204, L144R)
HOXA2 [9] = molecular target: HOXA2 (Homo sapiens, UniProt O43364 129-215, Y150S)
CRX [10] = molecular target: CRX (Homo sapiens, UniProt O43186 26-111, R41L)
ALX1 [11] = molecular target: ALX1 (Homo sapiens, UniProt Q15699 118-204)
HOXA2 [12] = molecular target: HOXA2 (Homo sapiens, UniProt O43364 129-215)
PRRX1 [13] = molecular target: PRRX1 (Homo sapiens, UniProt P54821 80-166, F113S)
PRRX1 [14] = molecular target: PRRX1 (Homo sapiens, UniProt P54821 80-166)
HOXA7 [15] = molecular target: HOXA7 (Homo sapiens, UniProt P31268 116-202)
HOXA7 [16] = molecular target: HOXA7 (Homo sapiens, UniProt P31268 116-202, W177C)
NKX2-6 = molecular target: T1, NKX2-6 (Homo sapiens, UniProt A6NCS4 118-204, R150C)
T1 sequence: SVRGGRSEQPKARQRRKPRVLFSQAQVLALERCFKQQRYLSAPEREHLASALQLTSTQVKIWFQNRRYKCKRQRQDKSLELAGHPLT

VAX1 [17] = molecular target: VAX1 (Homo sapiens, UniProt Q5SQQ9 86-172)
VAX1 [18] = molecular target: VAX1 (Homo sapiens, UniProt Q5SQQ9 86-172, T142I)
VAX1 [19] = molecular target: VAX1 (Homo sapiens, UniProt Q5SQQ9 86-172, K157R)
SIX6 = molecular target: T2, SIX6 (Homo sapiens, UniProt O95475 114-200, T165P)
T2 sequence: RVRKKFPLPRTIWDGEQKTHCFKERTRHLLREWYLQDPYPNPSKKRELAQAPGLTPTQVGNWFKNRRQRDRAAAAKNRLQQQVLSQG

HOXB6 [20] = molecular target: HOXB6 (Homo sapiens, UniProt P17509 132-218, K202E)
HOXB6 [21] = molecular target: HOXB6 (Homo sapiens, UniProt P17509 132-218)
HOXC10 [22] = molecular target: HOXC10 (Homo sapiens, UniProt Q9NYD6 254-340)
HOXC10 [23] = molecular target: HOXC10 (Homo sapiens, UniProt Q9NYD6 254-340, K271E)
ALX3 = ALX3 (Homo sapiens, UniProt O95076 139-225, N203Q)
PAX4 [24] = molecular target: T3, PAX4 (Homo sapiens, UniProt O43316 9-242)
T3 sequence: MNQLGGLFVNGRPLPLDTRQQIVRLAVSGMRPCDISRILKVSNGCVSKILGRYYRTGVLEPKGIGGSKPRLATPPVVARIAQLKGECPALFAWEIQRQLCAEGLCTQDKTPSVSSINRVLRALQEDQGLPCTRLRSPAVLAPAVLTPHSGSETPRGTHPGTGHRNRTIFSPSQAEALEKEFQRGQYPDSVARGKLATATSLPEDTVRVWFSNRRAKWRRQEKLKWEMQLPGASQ

PAX4 [25] = molecular target: T4, PAX4 (Homo sapiens, UniProt O43316 9-242, F177V)
T4 sequence: T3 sequence with F169V

PAX4 [26] = molecular target: T5, PAX4 (Homo sapiens, UniProt O43316 9-242, F177Y)
T5 sequence: T3 sequence with F169Y

PAX4 [27] = molecular target: T6, PAX4 (Homo sapiens, UniProt O43316 9-242, R227W)
T6 sequence: T3 sequence with R219W

Chain of CRX (Homo sapiens, UniProt O43186 26-111) (O43186 26-111): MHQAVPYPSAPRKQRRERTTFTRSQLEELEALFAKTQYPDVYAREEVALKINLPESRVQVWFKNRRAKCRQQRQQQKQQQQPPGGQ
Chain of CRX (Homo sapiens, UniProt O43186 26-111, R41L) (O43186 26-111 R41L): as the sequence (O43186 26-111) above, with R16L counted along it
Chain of CRX (Homo sapiens, UniProt O43186 26-111, E42D) (O43186 26-111 E42D): as the sequence (O43186 26-111) above, with E17D counted along it
Chain of ALX4 (Homo sapiens, UniProt Q9H161 200-286) (Q9H161 200-286): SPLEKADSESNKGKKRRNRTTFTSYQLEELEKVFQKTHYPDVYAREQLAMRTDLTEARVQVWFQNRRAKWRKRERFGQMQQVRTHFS
Chain of PRRX1 (Homo sapiens, UniProt P54821 80-166) (P54821 80-166): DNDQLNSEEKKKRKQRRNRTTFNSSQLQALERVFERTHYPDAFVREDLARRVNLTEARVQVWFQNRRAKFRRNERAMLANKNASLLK
Chain of PRRX1 (Homo sapiens, UniProt P54821 80-166, F113S) (P54821 80-166 F113S): as the sequence (P54821 80-166) above, with F34S counted along it
Chain of ALX4 (Homo sapiens, UniProt Q9H161 200-286, Q225E) (Q9H161 200-286 Q225E): as the sequence (Q9H161 200-286) above, with Q26E counted along it
Chain of HOXC10 (Homo sapiens, UniProt Q9NYD6 254-340) (Q9NYD6 254-340): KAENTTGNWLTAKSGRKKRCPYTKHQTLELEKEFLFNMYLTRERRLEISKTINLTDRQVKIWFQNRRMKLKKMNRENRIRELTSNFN
Chain of HOXC10 (Homo sapiens, UniProt Q9NYD6 254-340, K271E) (Q9NYD6 254-340 K271E): as the sequence (Q9NYD6 254-340) above, with K18E counted along it
Chain of HOXA7 (Homo sapiens, UniProt P31268 116-202) (P31268 116-202): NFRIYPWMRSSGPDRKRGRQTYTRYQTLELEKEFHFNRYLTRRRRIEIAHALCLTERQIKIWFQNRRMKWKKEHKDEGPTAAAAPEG
Chain of ALX1 (Homo sapiens, UniProt Q15699 118-204, L144V) (Q15699 118-204 L144V): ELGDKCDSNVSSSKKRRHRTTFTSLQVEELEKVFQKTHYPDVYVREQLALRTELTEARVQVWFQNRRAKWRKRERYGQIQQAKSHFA
Chain of VAX1 (Homo sapiens, UniProt Q5SQQ9 86-172, K157R) (Q5SQQ9 86-172 K157R): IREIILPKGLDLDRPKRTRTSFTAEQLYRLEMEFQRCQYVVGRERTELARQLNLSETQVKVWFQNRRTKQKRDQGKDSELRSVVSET
Chain of HOXB6 (Homo sapiens, UniProt P17509 132-218, K202E) (P17509 132-218 K202E): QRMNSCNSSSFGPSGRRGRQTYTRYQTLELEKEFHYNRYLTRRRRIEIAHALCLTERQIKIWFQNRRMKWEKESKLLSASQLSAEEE
Chain of ALX1 (Homo sapiens, UniProt Q15699 118-204) (Q15699 118-204): as the sequence (Q15699 118-204 L144V) above, with V27L counted along it
Chain of HOXA7 (Homo sapiens, UniProt P31268 116-202, W177C) (P31268 116-202 W177C): as the sequence (P31268 116-202) above, with W62C counted along it
Chain of ALX3 (O95076 139-225 N203Q): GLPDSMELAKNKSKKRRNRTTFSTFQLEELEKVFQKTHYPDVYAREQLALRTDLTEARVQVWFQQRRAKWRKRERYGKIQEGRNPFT
Chain of ALX1 (Homo sapiens, UniProt Q15699 118-204, L144R) (Q15699 118-204 L144R): as the sequence (Q15699 118-204 L144V) above, with V27R counted along it
Chain of VAX1 (Homo sapiens, UniProt Q5SQQ9 86-172) (Q5SQQ9 86-172): as the sequence (Q5SQQ9 86-172 K157R) above, with R72K counted along it
Chain of VAX1 (Homo sapiens, UniProt Q5SQQ9 86-172, T142I) (Q5SQQ9 86-172 T142I): as the sequence (Q5SQQ9 86-172 K157R) above, with T57I, R72K counted along it
Chain of HOXA2 (Homo sapiens, UniProt O43364 129-215, R185K) (O43364 129-215 R185K): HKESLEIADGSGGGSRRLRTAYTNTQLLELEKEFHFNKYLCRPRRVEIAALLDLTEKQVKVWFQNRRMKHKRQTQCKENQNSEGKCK
Chain of HOXA2 (Homo sapiens, UniProt O43364 129-215, Y150S) (O43364 129-215 Y150S): as the sequence (O43364 129-215 R185K) above, with Y22S, K57R counted along it
Chain of HOXB6 (Homo sapiens, UniProt P17509 132-218) (P17509 132-218): as the sequence (P17509 132-218 K202E) above, with E71K counted along it
Chain of HOXA2 (Homo sapiens, UniProt O43364 129-215) (O43364 129-215): as the sequence (O43364 129-215 R185K) above, with K57R counted along it
Chain of HOXA2 (Homo sapiens, UniProt O43364 129-215, R185T) (O43364 129-215 R185T): as the sequence (O43364 129-215 R185K) above, with K57T counted along it

Which results are given for AGCTCAGG?
binding signal (CRX [1]): 9.99 upbm affinity estimate (log intensity, higher = more binding, comparable within an allelic series); binding signal (CRX [2]): 9.91 upbm affinity estimate (log intensity, higher = more binding, comparable within an allelic series)

How did the binding signal (CRX [1]) turn out when ACCGGGCG was run?
Its binding signal is 7.62 upbm affinity estimate (log intensity, higher = more binding, comparable within an allelic series).

And the binding signal (ALX4 [3])?
The binding signal was 7.78 upbm affinity estimate (log intensity, higher = more binding, comparable within an allelic series).

What about the binding signal (ALX4 [4]) of the same sequence?
Its binding signal is 7.99 upbm affinity estimate (log intensity, higher = more binding, comparable within an allelic series).

And the binding signal (HOXA2 [5])?
The binding signal was 6.76 upbm affinity estimate (log intensity, higher = more binding, comparable within an allelic series).

What about the binding signal (CRX [2]) of the same sequence?
Its binding signal is 7.73 upbm affinity estimate (log intensity, higher = more binding, comparable within an allelic series).

And the binding signal (ALX1 [6])?
Its binding signal is 6.09 upbm affinity estimate (log intensity, higher = more binding, comparable within an allelic series).

And the binding signal (HOXA2 [7])?
Its binding signal is 10.3 upbm affinity estimate (log intensity, higher = more binding, comparable within an allelic series).

What about the binding signal (ALX1 [8]) of the same sequence?
Its binding signal is 6.25 upbm affinity estimate (log intensity, higher = more binding, comparable within an allelic series).

And the binding signal (HOXA2 [9])?
Its binding signal is 10.3 upbm affinity estimate (log intensity, higher = more binding, comparable within an allelic series).

What about the binding signal (CRX [10]) of the same sequence?
The binding signal was 7.79 upbm affinity estimate (log intensity, higher = more binding, comparable within an allelic series).

What about the binding signal (ALX1 [11]) of the same sequence?
Its binding signal is 6.19 upbm affinity estimate (log intensity, higher = more binding, comparable within an allelic series).

And the binding signal (HOXA2 [12])?
The binding signal was 7.26 upbm affinity estimate (log intensity, higher = more binding, comparable within an allelic series).

ACTGCGTG was tested. Which binding signal (CRX [1]) did it give?
The binding signal was 8.27 upbm affinity estimate (log intensity, higher = more binding, comparable within an allelic series).

What about the binding signal (PRRX1 [13]) of the same sequence?
Its binding signal is 9.32 upbm affinity estimate (log intensity, higher = more binding, comparable within an allelic series).

What about the binding signal (CRX [2]) of the same sequence?
Its binding signal is 8.35 upbm affinity estimate (log intensity, higher = more binding, comparable within an allelic series).

What about the binding signal (CRX [10]) of the same sequence?
The binding signal was 8.29 upbm affinity estimate (log intensity, higher = more binding, comparable within an allelic series).

What about the binding signal (PRRX1 [14]) of the same sequence?
Its binding signal is 9.57 upbm affinity estimate (log intensity, higher = more binding, comparable within an allelic series).

How did the binding signal (CRX [1]) turn out when AGCGTCCG was run?
The binding signal was 8.29 upbm affinity estimate (log intensity, higher = more binding, comparable within an allelic series).

What about the binding signal (HOXA7 [15]) of the same sequence?
The binding signal was 8.2 upbm affinity estimate (log intensity, higher = more binding, comparable within an allelic series).

And the binding signal (CRX [2])?
Its binding signal is 8.33 upbm affinity estimate (log intensity, higher = more binding, comparable within an allelic series).

And the binding signal (HOXA7 [16])?
The binding signal was 8.37 upbm affinity estimate (log intensity, higher = more binding, comparable within an allelic series).

And the binding signal (CRX [10])?
The binding signal was 8.29 upbm affinity estimate (log intensity, higher = more binding, comparable within an allelic series).

What does the source list for CGGCACGA?
binding signal (CRX [1]): 8.45 upbm affinity estimate (log intensity, higher = more binding, comparable within an allelic series); binding signal (NKX2-6): 9.55 upbm affinity estimate (log intensity, higher = more binding, comparable within an allelic series); binding signal (CRX [2]): 8.43 upbm affinity estimate (log intensity, higher = more binding, comparable within an allelic series); binding signal (VAX1 [17]): 6.96 upbm affinity estimate (log intensity, higher = more binding, comparable within an allelic series); binding signal (VAX1 [18]): 7.11 upbm affinity estimate (log intensity, higher = more binding, comparable within an allelic series); binding signal (CRX [10]): 8.41 upbm affinity estimate (log intensity, higher = more binding, comparable within an allelic series); binding signal (VAX1 [19]): 7.16 upbm affinity estimate (log intensity, higher = more binding, comparable within an allelic series)

How did the binding signal (CRX [1]) turn out when GCGGATCA was run?
The binding signal was 11.3 upbm affinity estimate (log intensity, higher = more binding, comparable within an allelic series).

And the binding signal (SIX6)?
Its binding signal is 9.3 upbm affinity estimate (log intensity, higher = more binding, comparable within an allelic series).

And the binding signal (CRX [2])?
The binding signal was 11.2 upbm affinity estimate (log intensity, higher = more binding, comparable within an allelic series).

And the binding signal (CRX [10])?
The binding signal was 10.8 upbm affinity estimate (log intensity, higher = more binding, comparable within an allelic series).

Which results are given for CAGGGCGG?
binding signal (CRX [1]): 8.46 upbm affinity estimate (log intensity, higher = more binding, comparable within an allelic series); binding signal (HOXB6 [20]): 8.95 upbm affinity estimate (log intensity, higher = more binding, comparable within an allelic series); binding signal (CRX [2]): 8.33 upbm affinity estimate (log intensity, higher = more binding, comparable within an allelic series); binding signal (CRX [10]): 8.31 upbm affinity estimate (log intensity, higher = more binding, comparable within an allelic series); binding signal (HOXB6 [21]): 8.83 upbm affinity estimate (log intensity, higher = more binding, comparable within an allelic series)

For CATCATAA, which binding signal (CRX [1]) is on record?
Its binding signal is 10.1 upbm affinity estimate (log intensity, higher = more binding, comparable within an allelic series).

What about the binding signal (HOXC10 [22]) of the same sequence?
Its binding signal is 11.7 upbm affinity estimate (log intensity, higher = more binding, comparable within an allelic series).

And the binding signal (CRX [2])?
Its binding signal is 10 upbm affinity estimate (log intensity, higher = more binding, comparable within an allelic series).

What about the binding signal (HOXC10 [23]) of the same sequence?
Its binding signal is 11.3 upbm affinity estimate (log intensity, higher = more binding, comparable within an allelic series).

What about the binding signal (CRX [10]) of the same sequence?
Its binding signal is 9.57 upbm affinity estimate (log intensity, higher = more binding, comparable within an allelic series).

What does the source list for TGTGTTAA?
binding signal (CRX [1]): 10.4 upbm affinity estimate (log intensity, higher = more binding, comparable within an allelic series); binding signal (CRX [2]): 10.2 upbm affinity estimate (log intensity, higher = more binding, comparable within an allelic series)

What does the source list for CCTCCCAC?
binding signal (CRX [1]): 8.12 upbm affinity estimate (log intensity, higher = more binding, comparable within an allelic series); binding signal (ALX4 [3]): 7.99 upbm affinity estimate (log intensity, higher = more binding, comparable within an allelic series); binding signal (PRRX1 [13]): 9.27 upbm affinity estimate (log intensity, higher = more binding, comparable within an allelic series); binding signal (ALX4 [4]): 8.07 upbm affinity estimate (log intensity, higher = more binding, comparable within an allelic series); binding signal (CRX [2]): 8.07 upbm affinity estimate (log intensity, higher = more binding, comparable within an allelic series); binding signal (CRX [10]): 8.16 upbm affinity estimate (log intensity, higher = more binding, comparable within an allelic series); binding signal (PRRX1 [14]): 9.17 upbm affinity estimate (log intensity, higher = more binding, comparable within an allelic series)

CCTTATTA was tested. Which binding signal (CRX [1]) did it give?
The binding signal was 11 upbm affinity estimate (log intensity, higher = more binding, comparable within an allelic series).

And the binding signal (HOXC10 [22])?
The binding signal was 11.3 upbm affinity estimate (log intensity, higher = more binding, comparable within an allelic series).

What about the binding signal (CRX [2]) of the same sequence?
Its binding signal is 10.9 upbm affinity estimate (log intensity, higher = more binding, comparable within an allelic series).

And the binding signal (ALX3)?
Its binding signal is 8.6 upbm affinity estimate (log intensity, higher = more binding, comparable within an allelic series).

What about the binding signal (HOXC10 [23]) of the same sequence?
The binding signal was 11.2 upbm affinity estimate (log intensity, higher = more binding, comparable within an allelic series).

What about the binding signal (CRX [10]) of the same sequence?
The binding signal was 10.4 upbm affinity estimate (log intensity, higher = more binding, comparable within an allelic series).

Which results are given for ACTTTATC?
binding signal (CRX [1]): 10.6 upbm affinity estimate (log intensity, higher = more binding, comparable within an allelic series); binding signal (CRX [2]): 10.4 upbm affinity estimate (log intensity, higher = more binding, comparable within an allelic series)

What does the source list for AATGCTAA?
binding signal (CRX [1]): 10.4 upbm affinity estimate (log intensity, higher = more binding, comparable within an allelic series); binding signal (PAX4 [24]): 10.9 upbm affinity estimate (log intensity, higher = more binding, comparable within an allelic series); binding signal (CRX [2]): 10.3 upbm affinity estimate (log intensity, higher = more binding, comparable within an allelic series); binding signal (PAX4 [25]): 10.1 upbm affinity estimate (log intensity, higher = more binding, comparable within an allelic series); binding signal (PAX4 [26]): 10.2 upbm affinity estimate (log intensity, higher = more binding, comparable within an allelic series); binding signal (PAX4 [27]): 10.2 upbm affinity estimate (log intensity, higher = more binding, comparable within an allelic series)
